These results are taken from PubChem BioAssay (NCATS).

Each structure is given as a SMILES string. Where “and” joins values, the source holds several entries; their conditions need not be identical. Equal entries are not always repeated. Results filed as inconclusive are left out. Calls of active or inactive are those of the source. Unless noted, calls come from the whole dose curve.

Assay [1] in a line: Primary qHTS for inhibitors of SARS-S pseudo-typed particle cell entry (AID 1479145). For activity change, negative = inhibition: % is set by controls: 0 for no effect and ±100 for the full control effect. Note: nearly all actives have a fitted effect of over 45% in size. Note: potency is the fitted concentration of half-maximal effect. The conditions noted are these: outcome: dose series up to 57.1 µM unless noted. For orientation: qHTS replaces the single test concentration by a dilution series.
Assay [2] is described as follows: Primary qHTS for Huh7 cytotoxicity: counterscreen for inhibitors of MERS-S pseudotyped particle cell entry (AID 1479147). The conditions noted are these: outcome: dose series up to 57.1 µM unless noted.
Assay [3] can be described thus: Primary qHTS for inhibitors of MERS-S pseudo-typed particle cell entry (AID 1479149). For activity change, negative = inhibition: % is set by controls: 0 for no effect and ±100 for the full control effect. Note: nearly all actives have a fitted effect of over 60% in size. Note: potency is the fitted concentration of half-maximal effect. Particulars: outcome: dose series up to 57.1 µM unless noted.
A short description of assay [4]: Cytotoxicity counterscreen for inhibitors of SARS-CoV-2 cell entry (AID 1645845). Note: nearly all actives have a fitted effect of over 50% in size. Note: potency is the fitted concentration of half-maximal effect. Particulars: outcome: dose series up to 57.1 µM unless noted. The essentials: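 48 h compound treatment (after 1 h preincubation), HEK293-ACE2 cells, 37 C/5% CO2; ATP luminescence endpoint; normalized to cell wells and media blanks.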
For orientation: Counterscreens check selectivity or assay interference.

The nature of assay [5]: Primary qHTS to identify inhibitors of SARS-CoV-2 cell entry (AID 1645846). Note: nearly all actives have a fitted effect of over 45% in size. Note: potency is the fitted concentration of half-maximal effect. Particulars: SARS-CoV-2 pseudovirus cell entry assay, luminescence; activity change, negative = inhibition: at 57.1 µM (top of the series) unless noted. In outline:
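Entry measured by luciferase signal 48 h after adding SARS-CoV-2-S pseudotyped MLV particles to HEK293-ACE2 cells preincubated 1 h with compounds. Normalisation: bald particles and spike particles.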

The nature of assay [6]: Primary qHTS for Vero E6 cytotoxicity: counterscreen for inhibitors of SARS-S pseudo-typed particle cell entry (AID 1479150). Particulars: outcome: dose series up to 57.1 µM unless noted.
Assay [7] addresses Cytochrome P450 2D6 (Homo sapiens) (UniProt P10635). Nature of the assay: Cytochrome P450 family 2 subfamily D member 6 (CYP2D6) small molecule antagonists: luciferase biochemical (cell-free) qHTS assay (AID 1645840; active = well fitted curve in the direction sought with a large enough effect in the repeat runs; an effect the other way counts as inactive or inconclusive; note: potency is the fitted concentration of half-maximal effect; nearly all actives have a fitted effect of over 55% in size). The essentials:
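P450-Glo luminescent screen: recombinant CYP2D6 enzyme–proluciferin substrate mix preincubated with compound 10 min at room temperature, then NADPH regeneration added for 1 h at room temperature. Detection reagent added for 20 min; luciferin light read as relative luminescence units.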

Assay [8] concerns the target Cytochrome P450 2C9 (Homo sapiens) (UniProt P11712). As to the kind of experiment: Cytochrome P450 family 2 subfamily C member 9 (CYP2C9) small molecule antagonists: luciferase biochemical (cell-free) qHTS assay (AID 1645842; active = well fitted curve in the direction sought with a large enough effect in the repeat runs; an effect the other way counts as inactive or inconclusive; note: potency is the fitted concentration of half-maximal effect; nearly all actives have a fitted effect of over 55% in size). The essentials:
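Luminescence, after 20 min with luciferin detection reagent, reflected CYP2C9 turnover during a 1 h NADPH-driven reaction at 37C. Enzyme-substrate mix contained 0.4% bovine serum albumin and was preincubated with compound 10 min at room temperature.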

For assay [9], the target named is Glutathione peroxidase 1 (Homo sapiens) (UniProt P07203). As to the kind of experiment: Primary qHTS Assay for Inhibitors of Recombinant Selenoprotein Glutathione Peroxidase 1 (GPX1) (AID 1845191; active = well fitted curve in the direction sought with a large enough effect; an effect the other way counts as inactive or inconclusive; note: nearly all actives have a fitted effect of over 65% in size). The essentials:
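10 nM GPX1 + cpd, 30 min RT; start w/ 1 mM GSH, 0.5 mM cumene hydroperoxide, 0.5 mM NADPH, 100 nM GR, 0.01% BSA; buffer 50 mM Tris-HCl pH 7.5, 2 mM EDTA, 150 mM NaCl; Fl 340/450, 0 & 15 min.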

Assay [10] addresses Phospholipid hydroperoxide glutathione peroxidase GPX4 (Homo sapiens) (UniProt P36969). As to the kind of experiment: Primary qHTS Assay for Inhibitors of Recombinant Selenoprotein Glutathione Peroxidase 4 (GPX4) (AID 1845192; active = well fitted curve in the direction sought with a large enough effect; an effect the other way counts as inactive or inconclusive; note: % is set by controls: 0 for no effect and ±100 for the full control effect; nearly all actives have a fitted effect of over 65% in size). In outline:
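NADPH consumption, followed by fluorescence at 340/450 nm between 0 and 15 min, reports GPX4 activity via coupled glutathione reductase (100 nM). Enzyme 200 nM was pre-exposed to compound 30 min; 0.5 mM cumene hydroperoxide and 1 mM GSH served as substrates.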

Assay [11] in a line: KB-8-5-11 P-gp reporter qHTS against the NCATS DSHEA and TCM libraries (AID 1919977; active = well fitted curve in the direction sought with a large enough effect; an effect the other way counts as inactive or inconclusive; note: 0% is about no effect). The essentials:
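CellTiter-Glo luminescence measured viability after ~72 h exposure (37C, 5% CO2) of KB-8-5-11 cervical adenocarcinoma cells overexpressing P-gp. Colchicine was omitted during assay. Substances were tested as titrations.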

Assay [12] concerns the target Nuclear receptor subfamily 1 group I member 3 (Homo sapiens) (UniProt Q14994). Nature of the assay: Primary qHTS for antagonist of constitutive androstane receptor (CAR) against the NCATS DSHEA and TCM libraries (AID 1794836; active = well fitted curve in the direction sought with a large enough effect; an effect the other way counts as inactive or inconclusive;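 note: HepG2 cells stably expressing hCAR with CYP2B6 luciferase reporter stimulated by CITCO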). The essentials: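 Antagonist mode: CAR reporter luminescence (ONE-Glo) in HepG2-CYP2B6-hCAR cells stimulated with 48 uM CITCO (final) over 24 h at 37 C, compounds titrated; viability read first by CellTiter-Fluor fluorescence.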

A short description of assay [13]: VSVG counterscreen qHTS to identify inhibitors of SARS-CoV-2 cell entry (AID 1645847). Note: potency is the fitted concentration of half-maximal effect; nearly all actives have a fitted effect of over 65% in size. In outline: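 Luminescence read after 48 h infection at 37 C with VSV-G-pseudotyped MLV particles, following 1 h compound exposure of Expi293F cells stably expressing human ACE2; scaled between bald particle and VSV-G particle wells.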

Glutathione peroxidase 1 (Homo sapiens), sequence (P07203 whole entry, looked up): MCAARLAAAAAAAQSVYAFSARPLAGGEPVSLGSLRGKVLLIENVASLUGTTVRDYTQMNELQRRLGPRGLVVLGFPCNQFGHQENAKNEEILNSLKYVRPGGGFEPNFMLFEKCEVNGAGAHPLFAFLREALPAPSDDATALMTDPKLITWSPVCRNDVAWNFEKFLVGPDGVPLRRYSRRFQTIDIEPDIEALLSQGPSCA
Nuclear receptor subfamily 1 group I member 3 (Homo sapiens), sequence (Q14994 whole entry, looked up): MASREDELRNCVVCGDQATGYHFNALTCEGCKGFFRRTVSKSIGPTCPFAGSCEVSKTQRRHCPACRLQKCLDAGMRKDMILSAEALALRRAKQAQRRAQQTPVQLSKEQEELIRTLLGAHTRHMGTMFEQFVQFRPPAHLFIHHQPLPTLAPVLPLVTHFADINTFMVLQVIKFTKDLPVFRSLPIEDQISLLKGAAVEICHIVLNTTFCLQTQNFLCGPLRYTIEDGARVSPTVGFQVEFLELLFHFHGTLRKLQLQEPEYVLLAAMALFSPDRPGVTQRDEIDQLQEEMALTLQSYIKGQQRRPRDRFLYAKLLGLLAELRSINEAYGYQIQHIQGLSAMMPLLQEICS
Phospholipid hydroperoxide glutathione peroxidase GPX4 (Homo sapiens), sequence (P36969 whole entry, looked up): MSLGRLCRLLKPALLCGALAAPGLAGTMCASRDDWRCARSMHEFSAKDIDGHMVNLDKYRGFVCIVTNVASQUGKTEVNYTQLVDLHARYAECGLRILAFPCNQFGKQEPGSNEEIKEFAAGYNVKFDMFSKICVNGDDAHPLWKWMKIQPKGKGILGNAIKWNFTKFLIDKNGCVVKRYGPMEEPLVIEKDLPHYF
Cytochrome P450 2C9 (Homo sapiens), sequence (P11712 whole entry, looked up): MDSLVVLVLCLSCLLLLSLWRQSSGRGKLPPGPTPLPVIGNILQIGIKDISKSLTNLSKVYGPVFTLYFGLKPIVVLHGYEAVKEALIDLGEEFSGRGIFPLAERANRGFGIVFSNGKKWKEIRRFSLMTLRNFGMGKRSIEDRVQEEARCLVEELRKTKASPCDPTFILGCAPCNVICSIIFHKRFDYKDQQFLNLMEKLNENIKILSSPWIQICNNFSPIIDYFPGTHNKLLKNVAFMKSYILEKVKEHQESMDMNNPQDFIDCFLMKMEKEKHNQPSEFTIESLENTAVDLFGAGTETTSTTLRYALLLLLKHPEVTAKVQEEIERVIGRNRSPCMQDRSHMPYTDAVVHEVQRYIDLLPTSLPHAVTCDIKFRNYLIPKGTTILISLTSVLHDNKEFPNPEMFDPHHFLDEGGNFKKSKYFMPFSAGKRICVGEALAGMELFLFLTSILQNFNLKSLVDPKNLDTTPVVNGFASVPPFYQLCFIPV
Cytochrome P450 2D6 (Homo sapiens), sequence (P10635 whole entry, looked up): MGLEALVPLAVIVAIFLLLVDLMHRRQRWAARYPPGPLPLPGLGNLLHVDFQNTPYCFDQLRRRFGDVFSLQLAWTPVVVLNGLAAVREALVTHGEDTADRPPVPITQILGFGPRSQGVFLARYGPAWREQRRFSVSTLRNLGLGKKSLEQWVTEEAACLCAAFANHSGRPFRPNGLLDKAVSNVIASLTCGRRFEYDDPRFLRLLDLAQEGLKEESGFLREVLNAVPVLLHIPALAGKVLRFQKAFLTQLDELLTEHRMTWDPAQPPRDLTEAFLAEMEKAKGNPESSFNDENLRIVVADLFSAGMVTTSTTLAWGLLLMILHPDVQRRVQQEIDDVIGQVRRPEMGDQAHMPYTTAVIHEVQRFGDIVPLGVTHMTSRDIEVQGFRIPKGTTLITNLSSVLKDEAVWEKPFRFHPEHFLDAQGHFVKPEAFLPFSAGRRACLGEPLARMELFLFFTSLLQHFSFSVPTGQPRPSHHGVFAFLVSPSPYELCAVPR

Turning to `CC(C)CCCC(C)NC(C)C` (stereo not drawn), the Potency entry in [1], in [2], in [3] and in [4] was “inactive” throughout. Besides, the activity change, negative = inhibition in [5] is -25.3%.
With `COc1cc(O)c(C(=O)Nc2nc(C(=O)NCCN(C(C)C)C(C)C)cs2)cc1OC`, the Potency entry in [1], in [2], in assay [3] and in assay [6] was “inactive” in each case. In addition, in [5], the activity change, negative = inhibition was -17.9%.
For `O=C(/C=C/c1cccc(S(=O)(=O)Nc2ccccc2)c1)NO`, the Potency was 10 µM (active) in assay [1] and 12.6 µM (active) in assay [4]. Further, the Potency result in assay [2] and in assay [3] was “inactive” each time. Further, the activity change, negative = inhibition in [5] is -13.6%.
Take `CCOC(=O)CN[C@@H](C(=O)N1CC[C@H]1C(=O)NCc1ccc(/C(N)=N/O)cc1)C1CCCCC1`: the Potency result in [1], in assay [2], in assay [3] and in assay [6] was “inactive” throughout. The activity change, negative = inhibition in [5] was -19.7%.
In the case of `CCOC(=O)O[C@]1(C(=O)COC(=O)CC)CC[C@H]2[C@@H]3CCC4=CC(=O)C=C[C@]4(C)[C@H]3[C@@H](O)C[C@@]21C`, the Potency entry in [1], in assay [2], in [3], in [6] and in [5] was “inactive” each time.
Regarding `CC(C)=C/C(C)=N\Nc1nncc2ccccc12`, the Potency result in [1], in assay [2], in assay [3] and in assay [5] was “inactive” each time.
Take `CS(=O)(=O)c1ccc([C@@H](O)[C@@H](COC(=O)CN)NC(=O)C(Cl)Cl)cc1`: the Potency entry in assay [1], in assay [2], in [3] and in assay [4] was “inactive” throughout.
Consider `CC(=O)OCC(=O)[C@@]1(O)CC[C@H]2[C@@H]3C[C@H](C)C4=CC(=O)C=C[C@]4(C)[C@H]3[C@@H](O)C[C@@]21C`, for which the Potency entry in assay [1], in assay [2], in [3], in assay [4] and in [5] was “inactive” in each case.
`N[C@@H]1CCCCN(c2c(F)cc3c(=O)c(C(=O)O)cn(C4CC4)c3c2Cl)C1`: the Potency entry in assay [1], in assay [2], in assay [3] and in assay [6] was “inactive” in each case. Further, the activity change, negative = inhibition in assay [5] is -8.2%.
Consider `CC=CC1C(C(=O)OCc2c(F)c(F)c(COC)c(F)c2F)C1(C)C` (stereo not drawn), for which the Potency result in assay [1], in assay [2], in [3] and in assay [4] was “inactive” each time. In addition, the Potency in [7] was 6.74 µM (active); in assay [8], 10.7 µM (active). Moreover, in [5], the activity change, negative = inhibition is -7.64%.
For the compound `CCCCOc1ccc(C[N+]2(C)C3CCC2CC(OC(=O)[C@H](CO)c2ccccc2)C3)cc1` (stereo partly drawn), the Potency result in [1], in [2], in [3], in [6], in assay [9] and in [10] was “inactive” in each case. The activity change, negative = inhibition in assay [5] was -21.1%.
Turning to `O=[N+]([O-])O[C@@H]1CO[C@H]2[C@@H]1OC[C@@H]2O`, the Potency result in [1], in assay [2], in assay [3] and in [6] was “inactive” in each case. In addition, in [5], the activity change, negative = inhibition was -29.2% [at 114 µM].
`CCCCCCCCCCCC[n+]1ccc2ccccc2c1`: the Potency in assay [1] is 2.82 µM (active); in assay [3] it was 5.62 µM (active); in assay [5] it was 3.16 µM (active). In addition, in [2], the Potency result is “inactive”.
As for `CC/C=C\C/C=C\C/C=C\C/C=C\C/C=C\CCCC(=O)O`, the Potency entry in assay [1], in assay [2], in [3], in [6] and in [11] was “inactive” throughout. Moreover, the activity change, negative = inhibition in assay [5] was -29%.
On to `Cc1ncc(COP(=O)(O)O)c(C)c1O`, for which the Potency result in assay [1], in [2], in assay [3], in assay [6], in assay [12] and in [11] was “inactive” in each case. For the same compound, the activity change, negative = inhibition in [5] is -31.2%.
With `Cc1nc(NS(=O)(=O)c2ccc(N)cc2)nc(C)c1Br`, the Potency result in [1], in [2], in [3] and in assay [6] was “inactive” each time. In addition, the activity change, negative = inhibition in assay [5] is -21.5%.
As to `C=C/C=C/CC1=C(C)[C@H](OC(=O)[C@H]2[C@H](/C=C(\C)C(=O)OC)C2(C)C)CC1=O`, the Potency entry in assay [1], in assay [2], in assay [3], in [6], in assay [9] and in assay [10] was “inactive” in each case.
`C=C1/C(=C/C=C2\CCC[C@]3(C)[C@@H]([C@H](C)CCCC(O)(C(F)(F)F)C(F)(F)F)CC[C@@H]23)C[C@@H](O)C[C@@H]1O`: the Potency entry in [1], in assay [2] and in assay [6] was “inactive” throughout.
`CCC(C(=O)NC(N)=O)c1ccccc1` (stereo not drawn): the Potency entry in assay [1], in [2], in assay [3] and in assay [6] was “inactive” each time. Moreover, the activity change, negative = inhibition in assay [5] was -16.3%.
Consider `CC1(C)S[C@H]2[C@H](NC(=O)[C@@H](N)c3ccc(O)cc3)C(=O)N2[C@H]1C(=O)O`, for which the Potency result in assay [1], in [2], in assay [3] and in assay [6] was “inactive” in each case. Further, the activity change, negative = inhibition in assay [5] was -1.08% and -18.3%.
Regarding `O=C(O[C@H]1C[N+]2(CCCOc3ccccc3)CCC1CC2)C(O)(c1cccs1)c1cccs1`, the Potency result in assay [1], in assay [2], in assay [3] and in assay [6] was “inactive” in each case. In addition, the activity change, negative = inhibition in [5] is -28.6%.
As for `CCCCCC/C=C\CCCCCCCC(=O)O`, the Potency result in [1], in assay [2], in assay [3], in assay [4], in [12] and in assay [11] was “inactive” throughout.
For `NC(=S)NS(=O)(=O)c1ccc(N)cc1`, the Potency entry in assay [1], in assay [2], in assay [3] and in [6] was “inactive” in each case. The activity change, negative = inhibition in assay [5] is -18.4%.
Consider `CN[C@H]1C[C@@H](N)[C@H](O)[C@@H](O[C@@H]2O[C@H](CO)[C@H](O)[C@@H]3OC4(O[C@H]23)O[C@H]([C@@H](N)CO)[C@H](O)[C@H](O)[C@H]4O)[C@@H]1O` (stereo partly drawn), for which the Potency result in assay [1], in [2], in assay [3] and in assay [6] was “inactive” in each case. Besides, in assay [5], the Potency is 17.8 µM (active).
For the compound `C#C[C@]1(O)CC[C@H]2[C@@H]3CCC4=C/C(=N/O)CC[C@@H]4[C@H]3CC[C@@]21CC`, the Potency entry in [1], in assay [2], in [3] and in assay [6] was “inactive” each time. Besides, the activity change, negative = inhibition in assay [5] is -1.12%.
With `NCCCC[C@H](NC(=O)[C@@H]1CCCN1C(=O)[C@@H]1CSSC[C@H](N)C(=O)N[C@@H](Cc2ccccc2)C(=O)N[C@@H](Cc2ccccc2)C(=O)N[C@@H](CCC(N)=O)C(=O)N[C@@H](CC(N)=O)C(=O)N1)C(=O)NCC(N)=O`, the Potency result in assay [1], in assay [2], in assay [3] and in [6] was “inactive” throughout. Also, in assay [5], the activity change, negative = inhibition is -27.3%.
Regarding `C[C@H]1[C@H](O)[C@@H](C)/C=C/C=C/CC/C=C/C=C/C=C/C=C/C(OC2O[C@H](C)[C@@H](O)[C@H](N)[C@@H]2O)CC2O[C@](O)(CC(O)C(O)CCC(O)CC(O)CC(O)CC(=O)O[C@H]1C)CC(O)C2C(=O)O` (stereo partly drawn), the Potency result in assay [1], in assay [2], in assay [3], in assay [6] and in assay [9] was “inactive” throughout.
Consider `CCC[C@H](NC(=O)[C@@H]1[C@H]2CCC[C@H]2CN1C(=O)[C@@H](NC(=O)[C@@H](NC(=O)c1cnccn1)C1CCCCC1)C(C)(C)C)C(=O)C(=O)NC1CC1`, for which the Potency result in assay [1], in [2] and in [6] was “inactive” throughout. For the same compound, the activity change, negative = inhibition in assay [5] came to 0.184%.
For `CN1C(CC(=O)c2ccccc2)CCCC1CC(O)c1ccccc1` (stereo not drawn), the Potency entry in assay [1], in [2], in assay [6] and in assay [4] was “inactive” in each case. In addition, in assay [13], the Potency is 3.83 µM (active).
